# Peg3 prom inh = Peg3 promoter activity inhibition | HeLa PEG-Prom luciferase reporter, luminescence, overnight | inhibition, % at 20 µM | hit rate 1.7% among 360,000 | AID 588405;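 active = inhibition of at least 50% at 20 µM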
# Mdm2 MdmX PPI = disrupts the human Mdm2-MdmX interaction. O15151+Q00987. SaOS-2 split-luciferase Mdm2/MdmX complementation, luminescence. inhibition, % at 8 µM. hit rate 3% among 330,000. AID 485346;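 active = inhibition of at least 50% at 8 µM in the primary screen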
# LGR2 antag = blocks bursicon-induced cAMP signaling via Drosophila LGR2 | HEK293 LGR2, CRE-luciferase, bursicon-stimulated, 4 h | inhibition, % at 9.99 µM | hit rate 0.35% among 380,000 | AID 720647;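 active = drop in luminescence signal, shown as inhibition above about 50% in the replicate tests, limit read from the data, passing the limit was not always enough; inconclusive = probably only some replicates passing the limit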;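 note: agonist challenge used bursicon conditioned medium at about half maximal strength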
# KKLEB cytotox = CF airway cell cytotoxicity counter-screen; KKLEB CF airway cells viability, ATPlite luminescence, overnight; active compounds read low; cells stimulated with P. aeruginosa culture filtrate; activity change (cytotoxicity), % at 5 µM; hit rate 0.36% among 360,000; AID 602141;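 active = corrected activity change at or below -50% at 5 µM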
# HSP90 refold inh = HSP90 refolding inhibition in rabbit reticulocyte lysate. inhibition, % at 5.6 µM. AID 1789. luciferase refolding luminescence, 3 h. hit rate 0.91% among 290,000;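 active = inhibition above the screen-wide mean plus 3 SD, computed separately per campaign, cut at about 16% in these data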;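 note: 0% = DMSO wells and 100% = 60 µM geldanamycin wells; inhibitors lower the luminescence because luciferase stays unfolded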
# CF NFkB inh = inhibitors of cystic fibrosis induced NF-kB | hit rate 0.86% among 360,000 | inhibition, % at 5 µM | KKLEB NF-kB-GFP reporter, PAF-induced, GFP fluorescence overnight;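 active = at least 50% inhibition at 5 µM, scaled per plate between neutral and stimulator controls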;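 note: PAF is a Pseudomonas aeruginosa culture filtrate used as stimulus; plate controls were PAF-stimulated DMSO wells for no effect and unstimulated DMSO wells for full effect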
# HSP90 confirm = confirmation of HSP90 inhibitors; rabbit reticulocyte lysate, luciferase refolding luminescence, 3 h; shares compounds with HSP90 refold inh; inhibition, % at 5.9 µM; hit rate 64% among 2,300; in the data active = inhibition above about 18%;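 note: 0% = vehicle wells and 100% = reference inhibitor wells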
# FLuc counter = firefly luciferase inhibition, HSP90 counter-screen; purified native firefly luciferase, luminescence; hit rate 48% among 2,300; inhibition, % at 5.9 µM; shares compounds with HSP90 refold inh; AID 1847;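 active = inhibition above the mean inhibition of all tested sample wells plus 3 SD, cut at about 10% in these data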;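 note: 0% = DMSO with luciferase and 100% = wells lacking luciferase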
# Starred values were filed as active, the others as inactive; u = inconclusive; x = not tested or not shown. The list is not random: actives were taken first. Their share in the collection is about 3.6%.
SMILES,Peg3 prom inh,Mdm2 MdmX PPI,LGR2 antag,KKLEB cytotox,HSP90 refold inh,CF NFkB inh,HSP90 confirm,FLuc counter
Cc1ccc(NC(=O)CCNC(=O)Cn2ccc3ccccc3c2=O)cc1F,21.3,11.9,-16.3,-7.5,44.0*,-1.4,25.5*,22.7*
CCC(=O)Nc1sc2c(c1C(N)=O)CCN(C(C)=O)C2,4.3,9.5,-9.2,-8.2,-1.9,-6.6,x,x
O=C(NCC(c1cccs1)N1CCOCC1)c1cccc([N+](=O)[O-])c1 (configuration not stated),10.9,21.5,16.1,-2.8,66.9*,8.9,-7.0,-6.2
Cc1cc(NC(=O)c2coc(=O)c(Br)c2)ccc1C(C)C,-33.8,22.7,49.2,12.0,61.0*,3.7,80.7*,-21.0
COc1ccc(Cl)cc1NC(=O)CCc1nc(-c2ccccc2F)no1,19.4,26.5,9.3,3.5,27.1*,-10.9,0.7,-2.7
Cc1nnc2ccc(-c3ccc(NS(=O)(=O)c4ccc(F)cc4F)cc3)nn12,-9.4,17.8,-2.8,0.9,x,-20.4,x,x
Cn1c(C(=O)N2CCN(c3ccc(Cl)cc3)CC2)cc2c(=O)[nH]c3ccccc3c21,-30.5,25.2,x,-0.6,-1.3,4.1,x,x
CC(C)C(=O)Nc1ccc(-c2nc3ncccc3o2)cc1,-123.4,-36.5,39.1,-8.6,17.6*,-31.9,25.5*,12.8*
O=C(NC(=O)c1ccccc1O)c1ccc2c(c1)CCO2,-56.2,6.5,x,1.3,19.1*,7.9,24.3*,-2.5
COCC(=O)Nc1ccc2c(c1)OC[C@H](C)N(CCc1ccccc1)C[C@@H](C)[C@H](OC)CN(C)C2=O,x,x,4.5,x,x,x,x,x
COc1ccc(-c2ccc3n(c2=O)C[C@@H]2[C@@H](CO)[C@H](C(=O)N4CCN(C)CC4)N[C@H]32)cc1,x,x,-4.8,x,x,x,x,x
Cc1cccc(NC(=O)NCCN2CCCCC2)c1,5.9,21.1,1.9,-2.8,25.2*,-9.6,-9.2,-12.3
COc1ccc(Cl)cc1Nc1nc(-c2sc(NC(=O)c3ccccc3)nc2C)cs1,x,15.1,x,x,40.1*,x,23.6*,-3.4
COc1ccc(S(=O)(=O)N(C)C[C@@H]2OCCCC[C@@H](C)Oc3ccc(NC(=O)Nc4ccc5c(c4)OCO5)cc3C(=O)N([C@@H](C)CO)C[C@H]2C)cc1,x,x,-0.2,x,x,x,x,x
COCCNc1nc2cc(-c3ccc(F)cc3)sc2c(=O)n1C,-43.5,x,-33.3,4.6,x,-54.1,x,x
CNC(=O)C[C@@H]1CC[C@H]2[C@@H](COC[C@@H](O)CN2C(=O)c2ccc3c(c2)OCO3)O1,x,x,-5.3,x,x,x,x,x
Cc1ccccc1Nc1nc(-c2sc(NC(=O)c3ccc([N+](=O)[O-])cc3)nc2C)cs1,x,-15.1,x,x,78.8*,x,53.3*,-3.6
Cc1ccc(Cl)cc1Nc1nc(-c2sc(NC(=O)c3cccc(Cl)c3)nc2C)cs1,x,-50.6,x,x,64.9*,x,43.7*,-20.2
O=C(Nc1ccc2c(c1)OCCO2)c1cc2ccccc2o1,-157.5,-122.9,u,-27.5,24.4*,-27.4,38.9*,26.5*
Cc1nc(NC(=O)c2ccccc2)sc1-c1csc(Nc2ccc(Cl)cc2Cl)n1,x,-20.4,x,x,44.8*,x,34.9*,-12.8
O=C(NCC(c1cccs1)N1CCOCC1)c1cn(-c2ccccc2)nc1-c1ccccc1 (configuration not stated),-32.2,29.0,13.5,18.3,x,-17.5,x,x
O=C(C[C@@H]1CC[C@H]2[C@@H](COC[C@@H](O)CN2C(=O)c2ccc(F)cc2)O1)NCCCN1CCOCC1,x,x,5.8,x,x,x,x,x
Cc1ccc(-c2csc(NC(=O)c3ccc(-c4ccccc4)cc3)n2)o1,-118.6,11.0,x,-12.8,36.5*,-51.4,35.9*,-0.2
C[C@@H]1CN([C@@H](C)CO)S(=O)(=O)c2ccc(C3=CCCC3)cc2O[C@H]1CN(C)C(=O)c1cnccn1,x,x,13.7,x,x,x,x,x
O=C(O)c1cccc(NC(=S)NC(=O)c2ccc3ccccc3c2)c1,24.8,8.9,-37.6,17.6,64.2*,-10.5,71.0*,48.6*
Cc1cc(C(=O)Cn2nc(C(=O)O)c3ccccc3c2=O)c(C)n1-c1ccccc1,-111.5,48.4,-49.2,-34.7,25.1*,-15.8,61.5*,30.6*
CO[C@@H]1CN(C)C(=O)c2ccc(NS(C)(=O)=O)cc2OC[C@H](C)N(C(=O)C2CCCCC2)C[C@@H]1C,x,x,-3.5,x,x,x,x,x
